Results on 40 compounds are retold here after PubChem BioAssay (Tox21).

The structures appear in SMILES notation. Activity calls are given as the source filed them. The call rests on the fitted dose curve; in most records, active means well fitted curve in the direction sought with a large enough effect in the repeat runs; inconclusive means weak or mixed curves; inactive means flat fitted curve, though single readings scatter.
On the % scale 0 is the no-effect control and ±100 the full control effect.

The nature of the test: qHTS assay to test for compound auto fluorescence at 535 nm (green) in HEK293 cells (AID 720680). The conditions noted are these: green autofluorescence 485/535 nm; series mostly up to 91.3 µM. From the text:
U.S. Tox21 Program National Center for Advancing Translational Sciences [NCATS] NIH Chemical Genomics Center [NCGC] U.S. Environmental Protection Agency [EPA] National Institutes of Environmental Health Sciences [NIEHS] National Toxicology Program [NTP] U.S. Food and Drug Administration [FDA] Tox21 Assay Overview: Compound auto fluorescence often interferes with screening of the compound library against various biological targets and signaling pathways. Some of these compounds may have fluorophoric properties. Such properties may interfere with the assay outputs resulting in false positives and/or negatives. To decrease such complications and ensure the compound activities are relevant in terms of biological response, the Tox21 10K compound library was screened for auto fluorescence. From the fluorophores used as reporter signals in our screening assays, the auto fluorescence equivalencies of compounds against three fluorophores have been evaluated: Triamterene, Fluorescein and Rose Bengal sodium for blue, green and red fluorescence, respectively. The fluorescence intensities were measured using Excitation/Emission wavelengths at 405/460nm, 485/535nm and 540/590nm for blue, green and red labels, respectively. This assay includes the green fluorescence data.
Tox21 Assay Protocol Summary: 2,000 HEK293 cells in 5 uL of culture medium containing 10% dialyzed FBS per well were dispensed into black wall/clear bottom 1536-well plates using a Multidrop Combi Dispenser (Thermo Scientific). The assay plates were incubated for 4-5 hr at 37C to allow cell attachment to the well bottom, followed by the transfer of 23 nL compound or DMSO vehicle by a pintool work station (Kalypsys, San Diego, CA). After the assay plates were incubated overnight at 37C and 5% CO2, fluorescence intensities in the assay plates were measured by an Envision (PerkinElmer, Shelton, CT) plate reader using three labels for measuring blue, green and red fluorescence at […] 460, 535 and 590nm respectively.
(In general: In qHTS, concentration-response curves come from the screen itself.)
In the case of `O=C1OC(=O)c2c(Br)c(Br)c(Br)c(Br)c21`, the compound was called inactive.
`C=CCOC(=O)COCCC(C)C`: the compound was called inactive.
The same measure, in the same setting: with `CCCCCCCC/C=C\CCCCCCCC(=O)OCCO` the entry was “inactive”.
Same read-out and setting: as for `CCCCCc1ccco1`, the entry is “inactive”; as for `C[C@@H]1[C@H](O)[C@@H](C)/C=C/C=C\C=C\C=C\C=C\C=C\C=C\[C@H](O[C@@H]2O[C@H](C)[C@@H](O)[C@H](N)[C@@H]2O)C[C@@H]2O[C@](O)(C[C@@H](O)C[C@@H](O)[C@H](O)CC[C@@H](O)C[C@@H](O)CC(=O)O[C@H]1C)C[C@H](O)[C@H]2C(=O)O` (stereo in doubt), “inactive”.
Still for that read-out and setting: with `C=C(C)C(=O)OCCC(F)(F)C(F)(F)C(F)(F)C(F)(F)C(F)(F)C(F)(F)F` the entry was “inactive”.
Consider `O=C(O)c1ccc(O)cc1O`, for which the compound was called inactive.
Still for that read-out and setting: with `COC1CCC=CO1` (stereo not given) the entry was “inactive”; with `CN1CCCN(C(c2ccccc2)c2ccc(Cl)cc2)CC1` (stereo not given), “inactive”.
With `CCC(C)(C)C(=O)O`, the outcome was inactive.
Still for that read-out and setting: as for `O=C(Oc1ccccc1)c1ccc2ccccc2c1O`, the entry is “inactive”.
For `CCC(Cl)CC(Cl)C(Cl)C(Cl)C(Cl)C(C)Cl` (stereo not given), the fluorescence, % of fluorescein was 0.0197% [at 13.4 µM] (inactive).
As for `CC(C)(O)CCc1ccccc1`, the compound was called inactive.
On the same count and under the same terms, with `N[C@@H](Cc1cc(I)c(O)c(I)c1)C(=O)O` the entry was “inactive”; with `CC(C)(C)S`, “inactive”.
Consider `CC1CCCO1` (stereo not given), for which the result was inactive.
In the case of `Nc1cccc2c(N)cccc12`, the result was inactive.
Same read-out and setting: as for `O=C(c1ccccc1)C1CCC1`, the entry is “inactive”.
Still for that read-out and setting: as for `Cc1ccc(NC(=O)N(C)C)cc1NC(=O)N(C)C`, the entry is “inactive”; as for `CC(=O)N[C@@H](Cc1ccc(O)cc1)C(=O)O`, “inactive”.
Same read-out and setting: with `CNCc1ccc(NC(=O)c2c[nH]c3c2C(=O)CCC3)cc1` the entry was “inactive”; with `COc1ccc(CCN(C)CCCN2CCc3cc(OC)c(OC)cc3CC2=O)cc1OC`, “inactive”; with `Cc1cc([N+](=O)[O-])ccc1N`, “inactive”.
On to `CC(C)(C)NCC(O)COc1cccc2c1C[C@H](O)[C@H](O)C2` (stereo not given in full), for which the fluorescence, % of fluorescein was 0.0671% [at 18.6 µM] (inactive).
As to `CC(C)(C)C(O)/C=C/c1ccc2c(c1)OCO2` (stereo not given), the compound was classed as inactive.
The same measure, in the same setting: with `Oc1ccc2c(c1)Cc1ccccc1-2` the entry was “inactive”; with `COc1ccc(C2C(=O)c3ccccc3C2=O)cc1`, “inactive”.
With `CNS(=O)(=O)c1cc(C(=O)N2CCC(CCN3C4CCC3CC(n3c(C)nc5ccccc53)C4)(c3cccc(F)c3)CC2)c(Cl)cc1F` (stereo not given), the call was inactive.
The same measure, in the same setting: as for `CC(=O)OCC(C)C`, the entry is “inactive”.
Same read-out and setting: as for `COc1cc(OC)c2ccc(=O)oc2c1`, the entry is “inactive”; as for `CCSC(=O)N(CC)CC`, “inactive”; as for `CC(C)COC(=O)c1ccc(O)cc1`, “inactive”.
Same read-out and setting: with `Nc1ccn([C@H]2CS[C@@H](CO)O2)c(=O)n1` the entry was “inactive”; with `O=C(Nc1ccc(C(=O)O)c(O)c1)c1ccccc1`, “inactive”; with `O=[N+]([O-])c1ccc2ncccc2c1`, “inactive”.
Turning to `CCOCCC(=O)OCC`, the compound was classed as inactive.
Same read-out and setting: as for `CC[C@H]1OC(=O)[C@H](C)[C@@H](O[C@H]2C[C@@](C)(OC)[C@@H](O)[C@H](C)O2)[C@H](C)[C@@H](O[C@@H]2O[C@H](C)C[C@H](N(C)C)[C@H]2O)[C@](C)(O)C[C@@H](C)CN(C)[C@H](C)[C@@H](O)[C@]1(C)O`, the entry is “inactive”; as for `COc1cc(C(C)=O)ccc1OCCCN1CCC(c2noc3cc(F)ccc23)CC1`, “inactive”; as for `CCCCCCCC(=O)OCCCCCC`, “inactive”.
In the case of `CC(C(=O)O)c1ccc(C(=O)c2cccs2)cc1` (stereo not given), the fluorescence, % of fluorescein was 0.0235% [at 18.6 µM] (inactive).
